# Only some compounds are listed: those with a hit (about 0.14% of all), similar ones and a draw of the others.
# ASM inhibitor = Inhibitors of Secretory Acid Sphingomyelinase (S-ASM): qHTS | Sphingomyelin phosphodiesterase (Homo sapiens), P17405 | placental ASM, HMU-PC fluorogenic substrate, 60 min | Potency, µM (highest dose often 57.5 µM), for inactives: at the top dose activity change, negative = inhibition, hits mostly inhibitors | 0.006% of 340,000 active | AID 504937, 2011; note: potency is the fitted concentration of half-maximal effect
#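 Fluorescence read-out (Ex 386 nm, Em 447 nm) after stopping the reaction at pH 10. Enzyme: ASM from human placenta; substrate HMU-PC0, 9 uM final; 60 min, 37 °C. Compound preincubation 10 min, ambient temperature.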
# PI4K2A inh = qHTS for small molecular inhibitors of PI4K2A; Phosphatidylinositol 4-kinase type 2-alpha (Homo sapiens), Q9BTU6; purified PI4K2A, ADP-Glo luminescence, 1 h; hits give low values; activity change, negative = inhibition, % at 76.9 µM; 0.13% of 420,000 active; in the data active = activity change below about -50%; inconclusive = mostly about -30% to -49%;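 note: -100% = wells without enzyme as full effect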
#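 Compounds are screened against recombinant PI4K2A using PI as substrate and ATP, the latter dispensed at 300 microM. Reactions run one hour at ambient temperature before ADP-Glo detection; full inhibition defined by wells lacking enzyme.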
# GALK inhibitor = qHTS Assay for Inhibitors of Human Galactokinase (GALK); P51570; Purified GALK, Kinase-Glo residual ATP luminescence; Potency, µM (doses to about 57.5 µM), for the others: at the top dose activity change, negative = inhibition, most hits filed as inhibitors; 0.007% of 270,000 active; AID 1868, 2009; note: potency is the fitted concentration of half-maximal effect; % is set by controls: 0 for no effect and ±100 for the full control effect
# Target sequence (P51570 whole entry, looked up): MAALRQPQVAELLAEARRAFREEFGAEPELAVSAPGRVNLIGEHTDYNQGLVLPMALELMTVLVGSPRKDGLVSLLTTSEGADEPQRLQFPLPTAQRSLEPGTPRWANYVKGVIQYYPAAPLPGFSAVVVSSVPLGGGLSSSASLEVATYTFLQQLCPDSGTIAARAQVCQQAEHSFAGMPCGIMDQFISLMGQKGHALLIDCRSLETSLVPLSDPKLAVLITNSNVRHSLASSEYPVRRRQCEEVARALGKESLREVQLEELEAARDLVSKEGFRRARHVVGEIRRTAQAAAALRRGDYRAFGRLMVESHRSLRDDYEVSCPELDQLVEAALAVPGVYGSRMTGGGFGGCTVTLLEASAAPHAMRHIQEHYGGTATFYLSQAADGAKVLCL
#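 Luminescence from leftover ATP (Ultra-Glo luciferase/luciferin) served as read-out after a 1 h room-temperature reaction of 5 nM GALK with 35 uM ATP and 100 uM galactose.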
# miR-21 reporter = qHTS Assay for Modulators of miRNAs and/orActivators of miR-21; HeLa miR-21 FLuc reporter, luciferase, 48 h; Potency, µM (series often up to 38.3 µM), without a hit: at the top dose activity change, positive = activation, most hits filed as activators; 340,000 tested, under 10 active;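 note: % of control where 0% means no effect; miR-21 action dims this reporter so a rising signal means less miR-21 action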
#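 HeLa cells endogenously expressing miR-21, stably carrying CMV-driven firefly luciferase with a downstream miR-21 binding site, 2000 cells/well. Titrations up to approximately 40 uM, 48 hours; luciferase luminescence read.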
# Starred values were filed as active, the others as inactive; i = inactive; ? = inconclusive; . = no result given. Unless noted, calls come from the whole dose curve; as a rule, active = well fitted curve in the direction sought with a large enough effect; inconclusive = small, poorly fitted or top-dose-only effect, or another doubt; inactive = no such curve, though single readings can be large; an effect the other way counts as inactive or inconclusive.
SMILES,ASM inhibitor,PI4K2A inh,GALK inhibitor,miR-21 reporter
CC(c1ccccc1)c1nnc(NC(=O)Nc2ccccc2F)s1 (configuration not stated),-1.7%,-50.0*,1.8%,-39.8%
CN1/C(=C/C=C/c2n(C)c3cc([N+](=O)[O-])c([N+](=O)[O-])cc3[n+]2C)C(C)(C)c2ccccc21,.,-74.5*,.,.
CCN1CCN(C(=O)c2ccc(-c3nc4ccccc4s3)s2)CC1,3.6%,-8.1,-0.8%,-43.9%
COc1ccc(C=C2CCc3ccccc3C2=O)cc1,.,-82.7*,.,.
COc1cc(OC)c(C(=O)O/N=C(\N)c2ccccn2)cc1OC,-1.8%,8.9,-1.5%,-34.0%
c1ccc2sc(-c3ccc4c(c3)OCO4)nc2c1,-0.3%,-67.6*,10.2%,5.5%
N/C(=N\OC(=O)c1ccccc1Cl)c1ccccn1,0.7%,-51.1*,23.1%,16.2%
Cc1cc2nc(-c3ccc[nH]c3=O)[nH]c2cc1C,i,-66.2*,.,?
O=C(CSc1nnc2[nH]c(=O)cc(-c3ccccc3)n12)Nc1cc(C(F)(F)F)ccc1Cl,.,-2.4,.,13.9%
O=C(COC(=O)c1ccc(S(=O)(=O)NCc2ccco2)cc1)Nc1ccc(Cl)cn1,6.6%,-52.5*,-2.6%,2.5%
COc1ccccc1CNC(=O)COC(=O)c1cc(C)nc2ccccc12,-0.5%,1.6,.,.
CCCCOc1cc(=O)[nH]c(=O)[nH]1,-1.0%,-51.2*,0.2%,-5.7%
O=C1/C(=C\c2ccncc2)CCc2ccccc21,1.4%,?,.,.
COc1cc(OC)cc(C(=O)O/N=C(\N)c2ccccn2)c1,5.2%,-1.7,1.4%,-61.9%
CC(=O)CC/C=C(\C)CC/C=C(\C)CC/C=C(\C)CCC=C(C)C,.,-0.9,.,.
O=C1C(=Cc2ccc(F)cc2)CCc2ccccc21,.,-72.8*,.,.
CCOc1ncc(F)c(=O)[nH]1,.,-0.5,.,.
N/C(=N\OC(=O)c1ccc(Cl)cc1)c1ccccn1,-1.3%,-69.5*,1.7%,23.7%
COc1ccc2c(c1)sc1nc(-c3ccccc3)cn12,-1.9%,-60.1*,5.9%,?
Nc1cc(C(=O)O)c(N)c2c1C(=O)c1ccccc1C2=O,-1.4%,-54.7*,19.6%,?
NS(=O)(=O)c1cc2c(cc1Cl)CN(C1CCCCC1)C2=O,.,0.8,.,.
CC1OC(CC(=O)O)CC2=C1C(=O)c1c(O)cccc1C2=O (configuration not stated),-1.8%,-59.3*,.,.
C[C@@H]1C[C@H]2[C@@H]3CCC4=CC(=O)C=C[C@]4(C)[C@@]3(F)[C@@H](O)C[C@]2(C)[C@@]1(O)C(=O)COC(=O)c1ccncc1,.,-1.4,.,.
COc1ccc(-c2cc3nc(C)cc(N)n3n2)cc1,3.3%,-87.6*,18.2%,12.9%
O=C(c1ccc(-c2nc3ccccc3s2)s1)N1CCOCC1,7.7%,-66.5*,18.5%,?
SMILES,ASM inhibitor,PI4K2A inh,GALK inhibitor,miR-21 reporter
Cc1coc2c1c(C)cc1oc(=O)c(Cc3ccccc3)c(C)c12,22.6%,-84.2*,0.7%,-1.1%
Cc1ccsc1/C=N/Nc1nc(=O)[nH]nc1C,-0.9%,-71.4*,-2.8%,-30.1%
CN1Cc2cc(C(=O)N3CCC(C4CCNCC4)CC3)ccc2NC(CC(=O)O)C1=O (configuration not stated),.,-1.6,.,.
Cc1ccc(C(=O)O/N=C(\N)c2ccccn2)c(C)c1,3.9%,-84.8*,?,?
COc1ccc(/C(C)=C/C(=O)O)c(OC)c1,.,-0.9,.,.
CCN(CC)c1ccc(C(=C2C=CC(=[N+](CC)CC)C=C2)c2ccc(N(CC)CC)cc2)cc1,?,-70.7*,.,.
CCN(CC)c1ccc(C(=C2C=CC(=[N+](CC)CC)C=C2)c2cc(S(=O)(=O)O)ccc2S(=O)(=O)[O-])cc1,.,-51.1*,.,.
O=c1c(Cl)c(N2CCCCC2)cnn1-c1nc2ccccc2[nH]1,-0.5%,-25.0,10.6%,18.7%
O=C(O)c1ccccc1NCCc1ccccc1,.,1.9,.,.
Cc1cccc[n+]1CC(=O)/C=C1\N(C)c2ccccc2C1(C)C,-1.1%,-3.0,.,25.6%
O=C(O)c1ccc(NC2=C/C(=N/S(=O)(=O)c3cccs3)c3ccccc3C2=O)cc1,.,-52.0*,.,.
O=C(COC(=O)c1ccc(S(=O)(=O)NCc2ccco2)cc1)Nc1ccccc1,-1.1%,5.6,.,.
Cc1ccc(C(=O)Nc2ccc(C(=O)N3CCCCC3)cc2)o1,2.4%,-52.8*,17.8%,-30.6%
COc1ccc(C(=O)O/N=C(\N)c2ccccn2)cc1,-1.9%,-89.7*,?,20.4%
CCN(CC)c1ccc(C(=C2C=CC(=[N+](CC)CC)C=C2)c2ccccc2)cc1,-20.0%,-7.5,.,.
CCCC(CCC)(C(=O)OCC)C(=O)OCC,.,-4.5,.,.
COc1ccccc1C(=O)O/N=C(\N)c1ccccn1,0.2%,-11.6,7.0%,3.7%
O=c1c2ccccc2cnn1-c1nc2ccccc2[nH]1,7.0%,-72.8*,24.2%,?
Cc1cc(=O)[nH]c2nnc(SCC(=O)Nc3cc(C(F)(F)F)ccc3Cl)n12,.,-58.1*,.,-13.9%
CCOc1ccc(Nc2cc(=O)[nH]c(=O)[nH]2)cc1,-2.1%,-2.2,-0.8%,-3.1%
CCCCCCc1c(C)c2c(cc(C)c3c(C)coc32)oc1=O,.,3.0,.,-0.6%
Cc1cc(C)nc(N/N=C/c2sccc2C)n1,4.7%,0.5,3.4%,-15.7%
CCOC(=O)c1ccc(O)c(O)c1,.,-1.4,.,.
CC1c2ccccc2CN1NC(=O)c1ccc(Cl)c(S(N)(=O)=O)c1 (configuration not stated),.,0.7,.,.
Cc1ccccc1C(=O)N1CC/C(=N\OS(=O)(=O)O)c2ccc(Cl)cc21,.,-2.4,.,.
SMILES,ASM inhibitor,PI4K2A inh,GALK inhibitor,miR-21 reporter
NC(=O)C1(N2CCCCC2)CCN(CCCN2c3ccccc3CCc3ccc(Cl)cc32)CC1,.,3.0,.,.
COc1ccc(-c2cn3c(n2)sc2cc(C(=O)NCc4ccccc4)ccc23)cc1,.,-10.2,.,-1.7%
CC(C)(C)c1ccc(C(=O)CCCCl)cc1,.,-5.1,.,.
CCCCc1cc(=O)oc2cc(OCC(=O)NC(Cc3c[nH]c4ccc(O)cc34)C(=O)O)ccc12 (configuration not stated),-1.4%,-67.6*,.,-1.0%
COc1ccc(C(=O)NNC(=O)c2ccccn2)cc1,-1.8%,-85.1*,21.6%,?
Cc1cc2nc(-c3ccc[nH]c3=O)n(Cc3ccc(F)cc3)c2cc1C,124.7%,-1.2,2.1%,-15.7%
CN(C)CCN(Cc1ccsc1)c1ccccn1,.,-0.2,.,.
COc1ccccc1CNC(=O)COC(=O)c1cc(-c2ccco2)nc2ccccc12,180.9%,-52.7*,0.6%,-2.0%
O=S(=O)(c1ccc2nc(-c3ccco3)c(-c3ccco3)nc2c1)N1CCOCC1,107.1%,-54.7*,3.5%,7.8%
CC(=O)OC[C@H]1O[C@@H](OC(C)=O)[C@H](OC(C)=O)[C@@H]1OC(C)=O,.,-2.0,.,.
Nc1c(C(=O)O)ccc2c1C(=O)c1ccccc1C2=O,-0.8%,-17.2,2.2%,1.2%

# Screening data (PubChem)
